Activity calls are given as the source filed them.
Experiments:
[1] = optical density shifts of acrAB sulA E. coli – strain DRC41, OD650, 48 h, E. coli filamentation inducer project, primary screen (AID 1152); settings: higher = more signal, called active from +8 up or from −8 down;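 further: E. coli MC1000 strain DRC41 lacking acrAB efflux pump and sulA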
[2] = probe aLefty1 binding on compound microarray – biochemical, small-molecule microarray, 635/667 nm fluorescence, primary screen (AID 1153); settings: higher = more signal;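 further: score merges spot fluorescence with signal-to-noise ratio from the scanned slide images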
[3] = plasmodial surface anion channel blockers, osmotic lysis – cell-based, P. falciparum Indochina, OD700, 1 h, primary screen (AID 1154); settings: P. falciparum Indochina infected RBC osmotic lysis, higher = more signal, called active from +8 up or from −8 down
[4] = plasmodial surface anion channel blockers, osmotic lysis – cell-based, P. falciparum Indochina, OD700, 2 h, primary screen (AID 1155);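 further: lysis reports solute entry through the parasite surface anion channel PSAC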; settings: P. falciparum Indochina infected erythrocytes, higher = more signal, called active from +8 up or from −8 down
[5] = changes in parasitized red cell lysis, either direction – P. falciparum Indochina, OD700, 3 h, PSAC antagonist project, primary screen (AID 1156); settings: P. falciparum-infected erythrocytes, osmotic lysis, higher = more signal, called active from +8 up or from −8 down
[6] = plasmodial surface anion channel blockers, osmotic lysis – cell-based, P. falciparum Indochina, OD700, 18 h, primary screen (AID 1157); settings: P. falciparum Indochina infected erythrocytes, osmotic lysis OD700, 18 h; higher = more signal, called active from +8 up or from −8 down
[7] = S6 kinase pathway phospho-S6 level changes – cell-based, A549, cytoblot, luminescence, serum-stimulated, primary screen (AID 1158); settings: 5 h, higher = more signal;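 further: serum-stimulated A549 lung adenocarcinoma cells; signal is phosphorylated S6 detected by cytoblot immunostaining with HRP secondary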
[8] = biological target: NADPH oxidase 2 (Homo sapiens) (UniProt P04839); experiment: compounds shifting NOX2 Amplex Red fluorescence – cell-based, HEK293-NOX2, PMA-stimulated, NOX inhibitor project, primary screen (AID 1159); settings: 45 min, higher = more signal, called active from +8 up or from −8 down; further: test concentration not given here
[9] = biological target: NADPH oxidase 4 (Homo sapiens) (UniProt Q9NPH5); experiment: compounds shifting NOX4 Amplex Red fluorescence – cell-based, HEK293-NOX4, tetracycline-induced, NOX inhibitor project, primary screen (AID 1160); settings: HEK293-NOX4, Amplex Red H2O2 fluorescence, 45 min; higher = more signal, called active from +8 up or from −8 down
[10] = biological target: NADPH oxidase 5 (Homo sapiens) (UniProt Q96PH1); experiment: compounds shifting NOX5 Amplex Red fluorescence – cell-based, HEK293-NOX5, NOX inhibitor project, primary screen (AID 1161); settings: HEK293-NOX5, ionomycin, 45 min, higher = more signal
[11] = compound effects on lung adenocarcinoma cell viability – A549, calcein-AM fluorescence, 48 h, basal, profiling panel (AID 1162); settings: higher = more signal; further: test concentration not given here
[12] = compound effects on differentiated 3T3-L1 adipocyte viability – cell-based, 3T3-L1 adipocytes, calcein-AM fluorescence, 48 h, basal, profiling panel (AID 1163); settings: 3T3-L1 adipocytes viability, higher = more signal; further: test concentration not given here
[13] = compound effects on hepatocellular carcinoma cell viability – HepG2, calcein-AM fluorescence, 48 h, basal, profiling panel (AID 1164); settings: higher = more signal; further: test concentration not given here
[14] = compound effects on multiple myeloma cell viability – MM1S, calcein-AM fluorescence, 48 h, basal, profiling panel (AID 1165); settings: higher = more signal;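 further: viability of MM1S multiple myeloma cells under basal unstimulated conditions; test concentration not given here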
[15] = calcein-AM signal in unstimulated myeloma cells – cell-based, calcein-AM fluorescence, 48 h, PK04 Diversity Set, profiling panel (AID 1166); settings: RPMI8226 myeloma viability, higher = more signal;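 further: cells grown under basal conditions without added stimulus; test concentration not given here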
[16] = JC-1 mitochondrial signal, unstimulated HepG2 cells – cell-based, JC-1 fluorescence, 24 h, 100 nL compound, profiling panel (AID 1167); settings: HepG2 mitochondrial potential, higher = more signal; further: test concentration not given here
[17] = JC-1 mitochondrial signal, unstimulated adipocytes – cell-based, JC-1 fluorescence, 3T3-L1 adipocytes, 24 h, 100 nL compound, profiling panel (AID 1168); settings: JC-1 mitochondrial fluorescence, higher = more signal, called active from +8 up or from −8 down; further: test concentration not given here
[18] = JC-1 mitochondrial signal, unstimulated myeloma cells – cell-based, JC-1 fluorescence, RPMI8226, 24 h, 100 nL compound, profiling panel (AID 1169); settings: JC-1 mitochondrial potential fluorescence, higher = more signal; further: test concentration not given here
[19] = JC-1 mitochondrial signal, unstimulated MM1S myeloma – cell-based, JC-1 fluorescence, 24 h, 100 nL compound, profiling panel (AID 1170); settings: MM1S mitochondrial potential, higher = more signal; further: test concentration not given here
[20] = resazurin metabolic signal in A549 cells – cell-based, resazurin fluorescence, 24 h, PK04 Diversity Set, profiling panel (AID 1171); settings: A549 viability, higher = more signal, called active from +8 up or from −8 down; further: test concentration not given here

NADPH oxidase 4 (Homo sapiens), sequence (Q9NPH5 whole entry, looked up): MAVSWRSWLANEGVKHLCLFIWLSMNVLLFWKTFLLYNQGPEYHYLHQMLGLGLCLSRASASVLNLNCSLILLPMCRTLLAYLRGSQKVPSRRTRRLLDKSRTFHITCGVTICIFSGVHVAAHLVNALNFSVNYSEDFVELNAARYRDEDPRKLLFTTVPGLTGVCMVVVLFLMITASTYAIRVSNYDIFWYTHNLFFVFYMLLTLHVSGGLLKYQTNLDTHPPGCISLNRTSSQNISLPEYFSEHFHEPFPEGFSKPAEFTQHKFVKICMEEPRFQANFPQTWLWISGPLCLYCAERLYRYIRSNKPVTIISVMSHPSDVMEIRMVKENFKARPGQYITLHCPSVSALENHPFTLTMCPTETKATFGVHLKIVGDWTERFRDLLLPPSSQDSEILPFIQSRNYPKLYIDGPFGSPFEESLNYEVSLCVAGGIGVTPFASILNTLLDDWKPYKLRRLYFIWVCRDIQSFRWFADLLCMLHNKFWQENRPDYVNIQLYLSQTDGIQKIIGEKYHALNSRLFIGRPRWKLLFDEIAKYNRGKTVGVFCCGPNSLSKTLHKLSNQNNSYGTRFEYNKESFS
NADPH oxidase 5 (Homo sapiens), sequence (Q96PH1 whole entry, looked up): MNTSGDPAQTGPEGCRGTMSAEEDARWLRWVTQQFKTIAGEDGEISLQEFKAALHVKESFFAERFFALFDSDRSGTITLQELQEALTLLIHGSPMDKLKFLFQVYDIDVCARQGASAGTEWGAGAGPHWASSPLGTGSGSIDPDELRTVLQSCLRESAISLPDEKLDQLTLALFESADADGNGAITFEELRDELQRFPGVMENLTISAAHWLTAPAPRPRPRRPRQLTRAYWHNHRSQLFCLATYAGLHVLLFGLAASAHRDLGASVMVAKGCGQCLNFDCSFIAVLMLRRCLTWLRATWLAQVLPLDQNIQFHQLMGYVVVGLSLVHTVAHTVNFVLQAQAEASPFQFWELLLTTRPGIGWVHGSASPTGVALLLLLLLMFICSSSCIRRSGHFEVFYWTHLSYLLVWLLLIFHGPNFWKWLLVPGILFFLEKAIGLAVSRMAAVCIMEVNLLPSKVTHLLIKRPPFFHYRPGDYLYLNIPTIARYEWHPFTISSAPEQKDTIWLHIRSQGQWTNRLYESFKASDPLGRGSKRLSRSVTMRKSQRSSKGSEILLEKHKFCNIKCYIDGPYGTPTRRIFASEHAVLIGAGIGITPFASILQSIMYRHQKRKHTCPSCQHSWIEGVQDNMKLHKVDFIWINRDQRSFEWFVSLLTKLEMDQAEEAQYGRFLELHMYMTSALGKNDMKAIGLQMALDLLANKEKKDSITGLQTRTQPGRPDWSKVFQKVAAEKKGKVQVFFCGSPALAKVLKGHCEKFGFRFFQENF
NADPH oxidase 2 (Homo sapiens), sequence (P04839 whole entry, looked up): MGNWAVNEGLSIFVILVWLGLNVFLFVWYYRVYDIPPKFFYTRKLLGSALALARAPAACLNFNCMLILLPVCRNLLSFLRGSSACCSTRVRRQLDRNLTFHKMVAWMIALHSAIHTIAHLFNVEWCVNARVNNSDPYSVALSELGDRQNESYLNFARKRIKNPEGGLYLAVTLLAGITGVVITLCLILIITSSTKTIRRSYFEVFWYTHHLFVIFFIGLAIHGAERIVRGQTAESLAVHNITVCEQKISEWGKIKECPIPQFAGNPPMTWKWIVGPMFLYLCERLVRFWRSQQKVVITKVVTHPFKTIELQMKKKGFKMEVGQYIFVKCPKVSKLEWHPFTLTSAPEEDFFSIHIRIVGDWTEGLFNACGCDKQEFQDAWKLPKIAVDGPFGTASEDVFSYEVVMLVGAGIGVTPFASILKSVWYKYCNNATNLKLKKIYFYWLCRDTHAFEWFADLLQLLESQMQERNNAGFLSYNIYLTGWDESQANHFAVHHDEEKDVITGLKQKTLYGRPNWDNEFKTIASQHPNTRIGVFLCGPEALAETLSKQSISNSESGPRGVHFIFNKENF

## CC(C)N1CC=CC23O[C@@H]4C=CCOC(=O)[C@@H]4[C@H]2C(=O)N(CCCCCO)[C@@H]3C1=O (stereo not given in full)
[1]
  z-score: 2.79 (inactive)
[2]
  composite z-score: 0.19
[3]
  z-score: 0.641 (inactive)
[4]
  z-score: 0.0869 (inactive)
[5]
  z-score: 0.204 (inactive)
[6]
  z-score: 0.236 (inactive)
[7]
  z-score: 1.73
[8]
  z-score: 0.865 (inactive)
[9]
  z-score: 0.225 (inactive)
[10]
  z-score: 1.44
[11]
  z-score: 0.522
[12]
  z-score: 1.45
[13]
  z-score: -1.25
[14]
  z-score: 1.01
[15]
  z-score: 0.512
[16]
  z-score: -0.448
[17]
  z-score: -0.709 (inactive)
[18]
  z-score: 0.565
[19]
  z-score: -0.41
[20]
  z-score: 0.0829 (inactive)

## COCCOC(=O)N1C(=O)[C@@]2(c3cc(C#CCCO)ccc31)[C@H](c1ccc(OCCO)cc1)N1[C@H](c3ccccc3)[C@H](c3ccccc3)OC(=O)[C@H]1[C@@H]2C(N)=O
[1]
  z-score: 0.391 (inactive)
[2]
  composite z-score: 0.0329
[3]
  z-score: 12.1 (active)
[4]
  z-score: 2.16 (inactive)
[5]
  z-score: 0.136 (inactive)
[6]
  z-score: 0.932 (inactive)
[7]
  z-score: -0.296
[8]
  z-score: 1.93 (inactive)
[9]
  z-score: -0.511 (inactive)
[10]
  z-score: 0.419
[11]
  z-score: 0.617
[12]
  z-score: 0.435
[13]
  z-score: 1.35
[14]
  z-score: -0.109
[15]
  z-score: -0.804
[16]
  z-score: -0.72
[17]
  z-score: -0.456 (inactive)
[18]
  z-score: -0.899
[19]
  z-score: -0.0462
[20]
  z-score: 0.215 (inactive)

## CCCCC(=C=CC[C@@H](O)c1cccc(OCCO)c1)C[C@@H](O)c1ccccn1
[1]
  z-score: 0.158 (inactive)
[2]
  composite z-score: -0.147
[3]
  z-score: 14 (active)
[4]
  z-score: 1.33 (inactive)
[5]
  z-score: 0.375 (inactive)
[6]
  z-score: 0.504 (inactive)
[7]
  z-score: -0.0848
[8]
  z-score: -1.68 (inactive)
[9]
  z-score: -0.544 (inactive)
[10]
  z-score: -1.46
[11]
  z-score: -0.0385
[12]
  z-score: 0.317
[13]
  z-score: 0.175
[14]
  z-score: 0.225
[15]
  z-score: 0.427
[16]
  z-score: -0.667
[17]
  z-score: 0.316 (inactive)
[18]
  z-score: 0.907
[19]
  z-score: -0.578
[20]
  z-score: 0.764 (inactive)

## CC(=CC1CCCCC1)[C@@H](NC(=O)c1cccnc1)c1ccc(-c2ccccc2)cc1
[1]
  z-score: -2.67 (inactive)
[2]
  composite z-score: 0.188
[3]
  z-score: 1.85 (inactive)
[4]
  z-score: 0.943 (inactive)
[5]
  z-score: -0.0465 (inactive)
[6]
  z-score: 0.348 (inactive)
[7]
  z-score: -0.849
[8]
  z-score: -1.27 (inactive)
[9]
  z-score: -2.55 (inactive)
[10]
  z-score: -0.0302
[11]
  z-score: -1.3
[12]
  z-score: -0.671
[13]
  z-score: -1.63
[14]
  z-score: -2.15
[15]
  z-score: -2.59
[16]
  z-score: -2.99
[17]
  z-score: -1.26 (inactive)
[18]
  z-score: 0.597
[19]
  z-score: -0.462
[20]
  z-score: 1.49 (inactive)

## Cc1ccc(S[C@]2(C(=O)NCC(C)C)CC(=O)N(Cc3cc(C(F)(F)F)cc(C(F)(F)F)c3)[C@@H]2c2ccc(CO)cc2)cc1
[1]
  z-score: -0.687 (inactive)
[2]
  composite z-score: 0.2
[3]
  z-score: 1.3 (inactive)
[4]
  z-score: 0.596 (inactive)
[5]
  z-score: 0.664 (inactive)
[6]
  z-score: 0.13 (inactive)
[7]
  z-score: -0.0958
[8]
  z-score: 1.73 (inactive)
[9]
  z-score: 0.823 (inactive)
[10]
  z-score: -0.188
[11]
  z-score: -0.174
[12]
  z-score: 0.518
[13]
  z-score: -0.527
[14]
  z-score: -0.741
[15]
  z-score: -0.744
[16]
  z-score: -0.444
[17]
  z-score: -0.612 (inactive)
[18]
  z-score: 0.244
[19]
  z-score: -0.133
[20]
  z-score: -0.0187 (inactive)

## COc1ccc([C@H]2C[C@H]3C(Br)=C[C@@]2(CO)C(=O)[C@]32CO2)cc1
[1]
  z-score: -0.532 (inactive)
[2]
  composite z-score: -0.144
[3]
  z-score: -0.0473 (inactive)
[4]
  z-score: 0.316 (inactive)
[5]
  z-score: -0.231 (inactive)
[6]
  z-score: -0.039 (inactive)
[7]
  z-score: -0.578
[8]
  z-score: 0.24 (inactive)
[9]
  z-score: 0.624 (inactive)
[10]
  z-score: -0.268
[11]
  z-score: -0.0583
[12]
  z-score: -0.335
[13]
  z-score: -0.898
[14]
  z-score: -2.71
[15]
  z-score: -0.106
[16]
  z-score: -2.76
[17]
  z-score: 0.134 (inactive)
[18]
  z-score: -0.401
[19]
  z-score: -1.09
[20]
  z-score: 0.417 (inactive)

## O=C(O)[C@@]1(CCS(=O)(=O)c2ccccc2)N=C(c2ccc(OCCCO)cc2)O[C@H]1c1ccccc1
[1]
  z-score: 0.183 (inactive)
[2]
  composite z-score: 0.0458
[3]
  z-score: 22.6 (active)
[4]
  z-score: 4.96 (inactive)
[5]
  z-score: 0.178 (inactive)
[6]
  z-score: 0.789 (inactive)
[7]
  z-score: -0.238
[8]
  z-score: -0.333 (inactive)
[9]
  z-score: 1.66 (inactive)
[10]
  z-score: 1.26
[11]
  z-score: -0.932
[12]
  z-score: 0.784
[13]
  z-score: -0.258
[14]
  z-score: -0.839
[15]
  z-score: -1.04
[16]
  z-score: 0.591
[17]
  z-score: -0.249 (inactive)
[18]
  z-score: -0.178
[19]
  z-score: -0.51
[20]
  z-score: 0.761 (inactive)

## CCCCC(=C=CC[C@H](O)c1cccc(OCCO)c1)C[C@H](O)c1ccccn1
[1]
  z-score: 1.81 (inactive)
[2]
  composite z-score: -0.272
[3]
  z-score: 13.6 (active)
[4]
  z-score: 0.938 (inactive)
[5]
  z-score: 1.09 (inactive)
[6]
  z-score: -0.676 (inactive)
[7]
  z-score: 1.54
[8]
  z-score: -1.12 (inactive)
[9]
  z-score: -0.337 (inactive)
[10]
  z-score: -1.75
[11]
  z-score: 1.35
[12]
  z-score: 1.2
[13]
  z-score: 1.3
[14]
  z-score: -0.497
[15]
  z-score: 1.43
[16]
  z-score: 1.17
[17]
  z-score: -1.63 (inactive)
[18]
  z-score: 0.0444
[19]
  z-score: -1.1
[20]
  z-score: 2.05 (inactive)

## COCCOC(=O)N1C(=O)[C@@]2(c3ccccc31)[C@H](C(=O)N1CCc3cc(OC)c(OC)cc3C1)[C@H]1C(=O)O[C@H](c3ccccc3)[C@H](c3ccccc3)N1[C@@H]2c1ccc(O)cc1
[1]
  z-score: 3.04 (inactive)
[2]
  composite z-score: -0.0186
[3]
  z-score: 0.927 (inactive)
[4]
  z-score: -0.751 (inactive)
[5]
  z-score: -0.965 (inactive)
[6]
  z-score: -1.93 (inactive)
[7]
  z-score: 2.38
[8]
  z-score: 0.571 (inactive)
[9]
  z-score: 0.549 (inactive)
[10]
  z-score: 1.2
[11]
  z-score: 2.4
[12]
  z-score: 1.1
[13]
  z-score: 1.76
[14]
  z-score: 0.275
[15]
  z-score: 0.0454
[16]
  z-score: 0.218
[17]
  z-score: 0.743 (inactive)
[18]
  z-score: -0.69
[19]
  z-score: 0.0766
[20]
  z-score: -0.223 (inactive)

— PubChem BioAssay
